Measurements published in PubChem BioAssay (Tox21).
Inconclusive results are not listed. A call without a number means that no potency is given here. Calls of active or inactive are those of the source. Calls follow the shape of the dose curve; as a rule, active = well fitted inhibition curve with a large enough effect in the signal ratio in the repeat runs; inconclusive = weak or mixed curves, or effect the other way; inactive = flat fitted curve, though single readings scatter; the % refers to the signal ratio.

test: qHTS assay for small molecule disruptors of the mitochondrial membrane potential (AID 720635); details: HepG2 mitochondrial membrane potential, Mito-MPS dye ratio; series mostly up to 83.2 µM
Method in brief: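 Mitochondrial membrane potential tracked with Mito-MPS dye, red aggregates (ex 540/em 590 nm) against green monomers (ex 490/em 535 nm). Compound treatment 1 hr at 37C, dye 30 min in HepG2.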
Potency is read from the fitted curve at half-maximal effect.

Q: With `NC(=O)c1ncn([C@@H]2O[C@H](CO)[C@@H](O)[C@H]2O)c1N` as the molecule, how does the Potency read?
A: The Potency was “inactive”.

Q: With `CC(C)[N+](C)(C)CC(O)COc1cccc2ccccc12` (stereo not given) as the molecule, how does the Potency read?
A: The Potency was “inactive”.

Q: With `CSc1nc(NC2CC2)nc(NC(C)(C)C)n1` as the molecule, how does the Potency read?
A: Its Potency is 8.63 µM (active).

Q: With `CC(O)CN(CCCN(C)C)CCCN(C)C` (stereo not given) as the molecule, how does the Potency read?
A: Its Potency is “inactive”.

Q: For `OCCN1C[C@H](O)[C@@H](O)[C@H](O)[C@H]1CO`, which Potency is on record?
A: Its Potency is “inactive”.

Q: Which Potency does the source give for `O=[N+]([O-])c1ccc(Oc2ccc([N+](=O)[O-])cc2)cc1` here?
A: Its Potency is 5.57 µM (active).

Q: With `CC(C)c1cccc(O)c1` as the molecule, how does the Potency read?
A: The Potency was 64.4 µM (active).

Q: With `COc1cccc(Br)c1` as the molecule, how does the Potency read?
A: Its Potency is “inactive”.

Q: With `CC(C)(O)C(=O)c1ccc(OCCO)cc1` as the molecule, how does the Potency read?
A: The Potency was “inactive”.

Q: Which Potency does the source give for `CC(C)N1C(=O)c2ccccc2C1=O` here?
A: The Potency was “inactive”.

Q: With `CC(C)c1cccc(C(C)C)c1N` as the molecule, how does the Potency read?
A: Its Potency is “inactive”.

Q: Which Potency does the source give for `CCCCOCC(C)OCC(C)O` (stereo not given) here?
A: The Potency was “inactive”.

Q: With `Cc1ccccc1C(=O)O` as the molecule, how does the Potency read?
A: Its Potency is “inactive”.

Q: With `CCCCCCCCCCCCCCCCCCOCC(O)CO` (stereo not given) as the molecule, how does the Potency read?
A: The Potency was “inactive”.

Q: With `C=CCOc1nc(OCC=C)nc(OCC=C)n1` as the molecule, how does the Potency read?
A: The Potency was “inactive”.
